# Screening data: PubChem, Broad Institute
# MITF TRPM1 HTS – activators of MITF-driven TRPM1 promoter reporter, primary screen, cell-based, SK-MEL-5, luciferase, single point. SK-MEL-5 TRPM1-promoter luciferase, 24 h; % of positive control, neutral wells = 0. activation, % at 12.5 µM. actives 0.75% (n = 300,000);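 active = mean activation of at least 80% with every replicate also reaching 80%; inconclusive = mean reaches 80% but some replicate falls short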
# MITF TRPM1 inh – inhibitors of MITF-dependent TRPM1 promoter reporter, primary screen, cell-based, SK-MEL-5, single point, luciferase | inhibition, % at 12.5 µM | AID 488899, 2010 | actives 0.83% (n = 330,000) | SK-MEL-5 TRPM1 promoter luciferase, 24 h;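 active = mean inhibition across replicates of 60% or more, whatever share of single replicates reaches that level; inconclusive = some that reach 60%, reason not given; inactive = mean inhibition across replicates below 60%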
# C2C12 statin – suppressors of statin myotoxicity in C2C12 myotubes, primary screen, cell-based, single point, plate reader; C2C12 myotubes + simvastatin, ATP luminescence, 48 h; scaled: DMSO 0, geranylgeraniol control 100; rescue of ATP level, % at 7.49 µM; actives 0.78% (n = 330,000); AID 602340, 2012;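 active = mean ATP rescue above about 67%, or every replicate alone reaching that limit, limit read from the data, passing the limit was not always enough; inconclusive = no clear call, values can overlap the other calls; inactive = mean under the limit and some replicate under it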;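 note: myotubes were challenged with 10 µM simvastatin during compound exposure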
# EBV LMP1 NFkB – EBV LMP1-driven NF-kappaB luciferase reporter inhibitors, primary screen, cell-based, luminescence, single point | inhibition, % at 12.5 µM | actives 0.69% (n = 350,000) | LMP1-induced NF-kappaB luciferase reporter cells | AID 504558, 2011; in the data active = inhibition above about 41%; inconclusive = no clear call, values can overlap the other calls
# Wnt bcat act – Wnt/beta-catenin pathway activators, primary screen, cell-based, plate reader, single point; Wnt/beta-catenin reporter cell assay, activator; actives 1.2% (n = 300,000); activation, % at 9.35 µM; AID 743398, 2014; in the data active = activation above about 30%, passing the limit was not always enough; inconclusive = no clear call, values can overlap the other calls
# esBAF inh – Bmi1 luciferase reporter increase in mESCs, primary screen, esBAF inhibitor project, mouse ES cells, Bmi1 luciferase knock-in, single point. 24 h; 100% = twice the neutral-well signal. reporter increase, % at 12.5 µM. actives 2% (n = 350,000). AID 602393, 2012; in the data active = activation above about 40%; inconclusive = no clear call, values can overlap the other calls;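 note: a rise in the Bmi1 reporter signal indicates esBAF inhibition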
# A number is an active result; . = inactive; ? = inconclusive; / = no result given. The list is not random: actives were taken first. Their share in the collection is about 4%.
SMILES,MITF TRPM1 HTS,MITF TRPM1 inh,C2C12 statin,EBV LMP1 NFkB,Wnt bcat act,esBAF inh
NNC(=O)/C(=N/Nc1ccccc1)S(=O)(=O)c1ccc(Cl)cc1,.,.,/,.,/,/
Cc1[nH]c2ccccc2c1Cc1nnc(SCC(=O)NCc2ccco2)o1,.,.,.,.,.,.
Cc1ccc(OC(=O)c2cccc([N+](=O)[O-])c2)c(-n2nc3ccccc3n2)c1,.,.,.,.,43,84
COc1ccc(-c2csc(Nc3cc(C)ccn3)n2)cc1OC,.,.,.,.,.,43.5
COC(=O)C1=C(C)Nc2nc3ccccc3n2C1c1cc(OC)c(OC)c(OC)c1 (stereo unspecified),/,/,/,/,44,/
Nc1ccc(O)c2c(=O)cc(-c3ccccc3Cl)oc12,109.4,.,/,.,53.8,/
C[C@@H]1CN([C@@H](C)CO)C(=O)Cc2cc(NS(=O)(=O)c3ccc(Cl)cc3)ccc2O[C@H]1CN(C)Cc1ccc(-c2ccccc2)cc1,/,/,68.8,/,/,.
CCC(=O)Nc1ccc2c(c1)C(=O)N(C)[C@H]1CC[C@H](CC(=O)N[C@@H](C)c3ccccc3)O[C@H]1CO2,/,/,.,/,/,.
O=C(COC(=O)c1ccccc1F)NC1CCCC1,.,.,.,.,.,.
COc1ccc(NC(=O)c2c[nH]c(=O)n(-c3ccc(C)c(C)c3)c2=O)c(OC)c1,/,/,.,.,.,.
COCCNC(=S)N/N=C(\C)c1ccccc1F,.,.,/,.,.,/
O=C(NC1CC1)C1=C[C@H](c2ccc(C(F)(F)F)cc2)C[C@H](OCc2ccc(CO)cc2)O1,.,.,.,.,.,.
Cc1ccc(N/C=C/c2onc(C)c2[N+](=O)[O-])cc1,113,.,.,.,40,.
Nc1cc(N)c(OCC(F)(F)F)cc1OCC(F)(F)F,.,64.8,.,.,/,.
Cc1cc(C)n(CCCN2CCC(C(=O)Nc3cccc(-c4cccc(F)c4)c3)CC2)n1,.,62.3,.,.,.,.
COCCCNC(=O)C1CCN(C(=O)c2oc3cc4sc(N(C)C)nc4cc3c2C)CC1,?,.,.,.,.,49
COC(=O)c1ccc(SCC(=O)NC2CCCC2)c([N+](=O)[O-])c1,.,.,/,.,.,/
CCN(CC)NC(=S)Nc1ccccc1,.,.,.,.,.,.
Cc1ccc(NC2=CC(=O)C(=O)c3ccccc32)c(C)c1,/,/,.,.,.,.
Nc1cc2c(cc1Cl)-c1ccccc1C2=NO,.,.,.,.,.,52.0
CCCCCN=C(N)N/N=C/c1c[nH]c2ccc(OC)cc12,.,97,.,.,.,.
Cc1ccccc1N1C(=O)C(Oc2ccc(Cl)cc2)C1CNCCCOC(C)C (stereo unspecified),.,.,/,.,.,/
Cc1ccc(S(=O)(=O)N(C)C)cc1NC(=O)COC(=O)c1ccc2c(=O)n3c(nc2c1)CCC3,.,.,.,.,.,.
Cc1ccccc1NC(=O)N1CCC(C(=O)c2ccc(F)cc2)CC1,.,.,/,.,.,/
N#Cc1nc(NCC(F)F)nc(Nc2cc(F)cc(F)c2)n1,.,75,?,.,.,.
SMILES,MITF TRPM1 HTS,MITF TRPM1 inh,C2C12 statin,EBV LMP1 NFkB,Wnt bcat act,esBAF inh
CC(=O)c1cccc(NC(=O)COc2ccc3oc(=O)cc(C)c3c2)c1,.,.,.,.,.,.
O=C(Cc1nc2ccccc2[nH]1)c1ccc(Br)cc1,91,.,/,.,.,/
C[C@@H]1CCCCO[C@@H](CN(C)S(=O)(=O)c2cn(C)cn2)[C@@H](C)CN([C@H](C)CO)C(=O)c2cc(NC(=O)C3CCCCC3)ccc2O1,/,/,.,/,/,.
CC1=CC2C(C(O)CC3(C)C2CC(C)C32OCOC23COCO3)C2(C)C/C(=C\O)C(=O)C=C12 (stereo unspecified),.,80,/,.,.,/
Cc1ccc(N/C=C/C(=O)c2ccc(C)cc2)cc1,.,.,.,.,/,.
C[C@H](CO)N1C[C@H](C)[C@@H](CN(C)Cc2ccc(C(F)(F)F)cc2)Oc2ccc(NS(=O)(=O)c3ccc(F)cc3)cc2CC1=O,/,/,83,/,/,.
COc1ccccc1CNC(=O)C(C)Sc1ccsc1[N+](=O)[O-] (stereo unspecified),.,.,/,.,.,/
CCOc1ccccc1NC(=O)Cn1c(=O)sc2ccccc21,.,.,/,64,.,/
COc1ccc(C(=O)Nc2ccc3nc4n(c(=O)c3c2)CCCCC4)cc1OC,/,/,.,.,.,.
c1c2c(cc3sc(N4CCCCC4)nc13)OCO2,.,.,/,.,54,/
CCCS/C(N)=N/N=C/c1cc(C)ccc1O,123.0,.,/,.,/,/
O=C(N/N=C/c1sc(N2CCOCC2)nc1-c1ccccc1)c1ccccc1O,.,.,/,.,.,/
COc1cc(-c2nnc(COC(=O)CSCC(=O)Nc3cc(C)on3)o2)cc(OC)c1OC,.,.,.,.,.,.
CC(C)[C@H](NC(=O)C1CCN(C(=O)[C@H](Cc2ccccc2)NC(=O)OC(C)(C)C)CC1)C(=O)O,.,.,.,.,.,.
O=C1C=C(Nc2cccnc2)c2ccccc2C1=O,.,101,/,.,.,/
CCCc1cc(C(=O)Nc2ccc(C)cc2)no1,/,/,.,.,56,73
CNc1cc(-c2ccc(CC#N)cc2)ncn1,/,/,.,/,.,50
CCCCN1C(=O)C(=O)N(c2ccccc2)C1=S,121.9,.,/,.,.,/
O=C(NCCOc1ccc(Cl)cc1)c1ccc2c(c1)OCCO2,97.6,.,.,.,.,.
COc1ccc(C(=O)/C=C/Nc2cccc(C)n2)cc1OC,93,.,.,.,/,47
O=C(NCc1ccccc1Cl)c1ccc[nH]1,.,.,.,.,.,.
O=C(CN1C(=O)COc2ccc(S(=O)(=O)N3CCCC3)cc21)Nc1cccc(F)c1,.,.,.,.,.,.
CCOc1ccc2nc(NC(=O)c3ccccn3)sc2c1,.,80,.,57,.,.
Cc1cc(C)c2sc(NNC(=O)c3ccc(S(=O)(=O)N4CCc5ccccc5C4)cc3)nc2c1,.,72,.,49,.,.
N#CC(C#N)=C1C=CC=CN1/C(=C\c1ccco1)C(=O)c1ccc(Br)cc1,.,85,/,.,.,/
CC(C)Oc1ccc(C2CC(=O)N(c3ccc(C(=O)O)cc3)C2=O)cc1 (stereo unspecified),.,.,/,.,.,.
Cc1nc(-c2ccc(C(=O)Nc3ccc(F)cc3)cc2)cs1,.,.,.,.,43.3,.
